{
  "source": "the supplement of paper PMC8728848",
  "test_in_all_cases": "glycan array binding signal (z-score within array); higher = stronger binding",
  "conditions_in_all_cases": "glycan notation: IUPAC condensed, linker removed",
  "key": {"[1]": {"target": "Neu5Ac(a2-3)Gal", "outline": "(§1)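 The binding signal is a Z-score computed within each array. Data were drawn from 3228 arrays in the Consortium for Functional Glycomics database, restricted to those with a known protein sequence. Scores were averaged over arrays of the same protein sequence at different concentrations or buffers, and over linkers, and negative values can be taken as non-binding.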"}, "[2]": {"target": "Neu5Ac(a2-3)Gal(b1-3)GalNAc(b1-4)[Neu5Ac(a2-8)Neu5Ac(a2-3)]Gal(b1-4)Glc", "outline": "as §1"}, "[3]": {"target": "Neu5Ac(a2-3)Gal(b1-3)GlcNAc(b1-2)Man", "outline": "as §1"}, "[4]": {"target": "Neu5Ac(a2-3)Gal(b1-4)GlcNAc(b1-2)Man(a1-3)[GlcNAc(b1-4)][Neu5Ac(a2-3)Gal(b1-4)GlcNAc(b1-2)Man(a1-6)]Man(b1-4)GlcNAc(b1-4)GlcNAc", "outline": "as §1"}, "[5]": {"target": "Neu5Ac(a2-3)Gal(b1-4)GlcNAc(b1-3)Gal(b1-4)GlcNAc", "outline": "as §1"}, "[6]": {"target": "Neu5Ac(a2-3)Gal(b1-4)GlcNAc(b1-3)Gal(b1-4)[Fuc(a1-3)]GlcNAc", "outline": "as §1"}, "[7]": {"target": "Neu5Ac(a2-3)Gal(b1-4)GlcNAc(b1-6)[Neu5Ac(a2-3)Gal(b1-3)]GalNAc", "outline": "as §1"}, "[8]": {"target": "Neu5Ac(a2-3)Gal(b1-4)GlcNAc6S", "outline": "as §1"}, "[9]": {"target": "Neu5Ac(a2-3)Gal(b1-4)[Fuc(a1-3)]GlcNAc(b1-6)[Gal(b1-3)]GalNAc", "outline": "as §1"}, "[10]": {"target": "Neu5Ac(a2-6)GalNAc(b1-4)GlcNAc", "outline": "as §1"}, "[11]": {"target": "Neu5Ac(a2-6)GlcNAc(b1-4)GlcNAc", "outline": "as §1"}, "[12]": {"target": "Neu5Ac(a2-8)Neu5Ac(a2-8)Neu5Ac", "outline": "as §1"}, "[13]": {"target": "Neu5Gc(a2-3)Gal(b1-4)[Fuc(a1-3)]GlcNAc", "outline": "as §1"}},
  "note": "Many of the other results were omitted from the sample, so the strongest signals are more common in it than they were.",
  "data": [
    {"binder": "HA-11100 (Pseudomonas aeruginosa), Q02G51_PSEAB (protein) QFNPNEIKISQQGKTTLIDQSTQRAIINWKGFDVSADEAVRFNQPGVTSSTLNRVTAGQESVIAGRISAPGQVIIYNSNGVVFSGSAKVDVGSLITTTANISDEHFRQGKLIFDQPGNPDARIVNDGSISVAEKGLAAFVAPSVANNGVINARLGTVAMAAGNAATIDLYG", "values": [
      {"measurement": "glycan array binding signal (z-score)", "setting": "[1]", "value": -0.148},
      {"measurement": "glycan array binding signal (z-score)", "setting": "[2]", "value": -0.214},
      {"measurement": "glycan array binding signal (z-score)", "setting": "[3]", "value": -0.402},
      {"measurement": "glycan array binding signal (z-score)", "setting": "[4]", "value": -0.268},
      {"measurement": "glycan array binding signal (z-score)", "setting": "[5]", "value": -0.347},
      {"measurement": "glycan array binding signal (z-score)", "setting": "[6]", "value": -0.737},
      {"measurement": "glycan array binding signal (z-score)", "setting": "[7]", "value": -0.222},
      {"measurement": "glycan array binding signal (z-score)", "setting": "[8]", "value": -0.016},
      {"measurement": "glycan array binding signal (z-score)", "setting": "[9]", "value": 4.78},
      {"measurement": "glycan array binding signal (z-score)", "setting": "[10]", "value": -0.851},
      {"measurement": "glycan array binding signal (z-score)", "setting": "[11]", "value": -0.421},
      {"measurement": "glycan array binding signal (z-score)", "setting": "[12]", "value": -0.333},
      {"measurement": "glycan array binding signal (z-score)", "setting": "[13]", "value": -0.065}
    ]}
  ]
}
